Source: PubChem BioAssay (NCI)
This is part of a sample that, as a whole, favours compounds with a hit. Of some 79,000 tested, about 15% had one in any assay. Activity calls are given as the source filed them. Rule as the data show it: active = growth inhibition above about 70%; inactive = the rest.

How the values were obtained:
[1] = NCI Yeast Anticancer Drug Screen. Data for the rad50 strain (AID 155);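 also: 0% = growth of vehicle-only cultures of the same strain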; conditions: S. cerevisiae rad50 strain growth inhibition; at 50.0 µM; active compounds read high
Outline: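 DNA repair mutant yeast, compound exposure, growth read-out; inhibition is taken relative to vehicle.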

[2] = NCI Yeast Anticancer Drug Screen. Data for the mec2-1 strain (AID 157); conditions: S. cerevisiae mec2-1 strain, at 50.0 µM, active compounds read high
Outline: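 Strain: mec2-1 (DNA repair/cell cycle alteration). Compound exposure, then growth measured; inhibition expressed relative to vehicle.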

[3] = NCI Yeast Anticancer Drug Screen. Data for the sgs1 mgt1 strain (AID 161);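 also: 0% = growth of cultures given vehicle only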; conditions: S. cerevisiae sgs1 mgt1 strain, at 50.0 µM, active compounds read high
Outline: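 Inhibition of yeast growth, normalised to vehicle-treated controls, is reported for a strain bearing genetic alterations in DNA damage repair.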

[4] = NCI Yeast Anticancer Drug Screen. Data for the cln2 rad14 strain (AID 165);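 also: 0% = growth equal to vehicle treated cultures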; conditions: S. cerevisiae cln2 rad14 strain, at 50.0 µM, active compounds read high
Outline: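 Compounds are applied to the cln2 rad14 yeast strain, and growth is then compared with that of vehicle-treated cultures to give inhibition.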

[5] = NCI Yeast Anticancer Drug Screen. Data for the bub3 strain (AID 167); conditions: S. cerevisiae bub3 mutant strain, at 50.0 µM, active compounds read high
Outline: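 In this screen, a yeast mutant lacking normal mitotic checkpoint function is challenged with compound. Relative growth versus vehicle gives the inhibition value.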

[6] = NCI Yeast Anticancer Drug Screen. Data for the mlh1 rad18 strain (AID 175); conditions: S. cerevisiae mlh1 rad18 strain growth inhibition; at 50.0 µM; active compounds read high
Outline: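 Read-out is yeast growth inhibition, calculated against vehicle-only controls. The compound was applied to a strain engineered with DNA damage repair alterations.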

Measured: growth inhibition

CN(C)C(SCc1c(Cl)c(Cl)c(Cl)c(Cl)c1Cl)=[N+](C)C
inactive: [1] 19.4% | [2] 6.3% | [3] 15.4% | [4] 11.8% | [5] 7.15% | [6] 28.6%

Nc1cccc(C(F)(F)F)c1N
inactive: [1] -13.6% | [2] -15.4% | [3] -6.7% | [4] -24.4% | [5] -13.6% | [6] 8.3%

Cc1cc(=O)oc2cc(OCc3ccccc3)cc(O)c12
inactive: [1] 22.8% | [2] 4.2% | [3] 21.8% | [4] -3.3% | [5] 6.45% | [6] 12.8%

CCN(CC)Cc1cc(Nc2cc(C)nc(/N=C(\N)Nc3cc(Cl)cc(Cl)c3)n2)ccc1O
inactive: [2] 69.2% | [4] 10.2% | [5] 7.95%
active: [1] 95.2% | [3] 97.2% | [6] 91.1%

CC/C(=N/NC(N)=O)C1C=COC=C1
inactive: [1] -5.75% | [2] 2% | [3] -0.1% | [4] -6.8% | [5] -11.8% | [6] 1.2%

NCCCn1[nH]c(=O)c2cccnc2c1=O
inactive: [1] -62.9% | [2] -19% | [3] -19% | [4] -74% | [5] -3.8% | [6] -16.3%

Cc1ccc2nccnc2c1
inactive: [1] -2.45% | [2] 3.9% | [3] -12.2% | [4] 5.1% | [5] 10.9% | [6] -1.85%

Nc1cnc(N)nc1
inactive: [1] -8.4% | [2] -18.8% | [3] -21.6% | [4] -24.4% | [5] 11.8% | [6] -17.2%

N#CCCN(CCC#N)Cc1ccc2c(O)c(CN(CCC#N)CCC#N)ccc2c1O
inactive: [1] 23.8% | [2] 7.35% | [3] 3.35% | [4] -1.65% | [5] -0.15% | [6] 3.65%

Cc1ccc(O)c2occ(C)c12
inactive: [1] 17.7% | [2] 12.1% | [3] 10.5% | [4] 36.9% | [5] -2.8% | [6] 39.5%

COc1ccc(OC)c(C(c2cc(OC)ccc2OC)C(Cl)(Cl)Cl)c1
inactive: [1] 0.45% | [2] -13.2% | [3] -5.3% | [4] -6.45% | [5] -6% | [6] 14.6%

O=C(O)c1cccc(F)n1
inactive: [1] -0.45% | [2] 2.05% | [3] -1.8% | [4] 3.1% | [5] -0.65% | [6] -1.85%

O=C(O)Cc1cccc(C(=O)O)c1
inactive: [1] -1.55% | [2] -8% | [3] -7.3% | [4] 8.4% | [5] -0.45% | [6] -3.35%

CCCCCC#CC(=O)OC
inactive: [1] -14.8% | [2] 1.45% | [3] -17.4% | [4] 9.95% | [5] -2.2% | [6] 2.75%

Cc1cccc(C)c1NC(=O)N1CCN(C)CC1
inactive: [1] 1.9% | [2] 14.3% | [3] -3.3% | [4] -75.8% | [5] -9.45% | [6] -18.6%

C/C(=N/NC(=S)Nc1ccccc1Cl)c1cccc(/C(C)=N\NC(=S)Nc2ccccc2Cl)n1
inactive: [1] 39.4% | [2] 16.9% | [3] 39.8% | [4] 6.3% | [5] 32.1% | [6] 24.7%

N#CSCC(Cl)=CCl (mixture of isomers)
inactive: [1] 2.95% | [2] 0.95% | [3] -4.4% | [4] 12.5% | [5] 0.5% | [6] -19.6%

NC(=S)N/C=C\c1nc2ccccc2[nH]c1=O
inactive: [1] -34.4% | [2] -18.6% | [3] -39.1% | [4] -21.8% | [5] -12.1% | [6] -15.4%

OCCCCN(CCO)CCCCO
inactive: [1] -2.75% | [2] -7.25% | [3] -1.5% | [4] -12.4% | [5] 13.9% | [6] -3.5%

O=C1C(SCCO)=C(SCCO)C(=O)c2[nH]cnc21
inactive: [1] 13.8% | [2] -10.4% | [3] 6.5% | [4] -0.85% | [5] 6.8% | [6] 4.15%

COc1ccc(C(=O)c2ccc(OC)cc2OC)cc1
inactive: [1] -4.15% | [2] 1.7% | [3] 21.4% | [4] -23.1% | [5] 3.05% | [6] 1.3%

O=Nc1c(-c2ccccc2)nnc(-c2ccccc2)c1N=O
inactive: [1] -24.9% | [2] 6.95% | [3] -0.3% | [4] -54.8% | [5] 34.7% | [6] -6.2%

C/C(=C\N1CCCCC1)C(=O)c1ccc(F)cc1
inactive: [1] 9.3% | [2] 13.2% | [3] -4.65% | [4] 6.25% | [5] -16.4% | [6] 24.7%

COc1ccc(C(=O)C(C)C(O)C(=O)O)c(O)c1C (stereo not drawn)
inactive: [1] 8.15% | [2] 14.9% | [3] -1.25% | [4] 2% | [5] -16.5% | [6] 9.15%

CC(C)(O)C1COC2=C1C(=O)c1ccccc1C2=O (stereo not drawn)
inactive: [1] 11.8% | [2] -10.2% | [3] 24.6% | [4] 12.6% | [5] 7.2% | [6] -35.9%

COC(=O)c1c[nH]c(C=O)c1C
inactive: [1] 15.8% | [2] -0.7% | [3] -6.95% | [4] -67.8% | [5] 8.3% | [6] 8.8%

CCOC(=O)Cc1c(C)cc(C)cc1C
inactive: [1] 18.9% | [2] -6.3% | [3] -10.4% | [4] 3.35% | [5] 15.7% | [6] 10.4%

CCCCCCCCCCCCOC(=S)CCl
inactive: [1] -10.9% | [2] -10.7% | [3] 10.8% | [4] -18.9% | [5] 4.55% | [6] 14.7%

C=CCOCOC(C)C(=O)OCC (stereo not drawn)
inactive: [1] -10.5% | [2] 6.6% | [3] -8.35% | [4] -26.7% | [5] -9.2% | [6] 6.45%

O=C(CN1C(=O)c2ccccc2C1=O)NCCO
inactive: [1] -26.8% | [2] -29.1% | [3] -11.8% | [4] -11.7% | [5] -29.1% | [6] -17.2%

CCOC(=O)c1c(NCc2ccccc2)n(-c2ccccc2)c(=S)n(-c2ccccc2)c1=O
inactive: [1] 17.1% | [2] -6.8% | [3] 0.6% | [4] 32.1% | [5] 14.8% | [6] 53%

CCn1c2ccccc2c2c3ncc4cccn4c3ccc21
inactive: [1] 10.8% | [2] -6.95% | [3] 19.4% | [4] 14.4% | [5] 7.95% | [6] 27.8%

O=C1c2ccccc2C(=O)N1CCc1ccccn1
inactive: [1] 5.5% | [2] -6% | [3] 3.95% | [4] -27.1% | [5] -0.45% | [6] -22.9%

O=C1Oc2ccccc2C(=O)C1=Ic1ccccc1
active: [3] 73.6%
inactive: [1] 31.3% | [2] 52.9% | [4] 51.3% | [5] 38% | [6] 56%

C[C@]12C(=O)OC[C@H](c3ccccc3)N1C(=O)N(Cc1ccccc1)[C@@H]2CO
inactive: [1] -27.8% | [2] -26.1% | [3] -17.6% | [4] 1.6% | [5] 17.1% | [6] -9.5%

CCC(O)C1CCCCN1 (stereo not drawn)
inactive: [1] -20.8% | [2] -7% | [3] -12.2% | [4] -4.05% | [5] -17.5% | [6] -11.2%

CC(=O)Nc1ccc(NC(=O)Nc2cccc(Cl)c2C)cc1
inactive: [1] 2.75% | [2] -0.35% | [3] 3.05% | [4] 11.7% | [5] 17.4% | [6] 5.3%

CC(C)NNC(N)=O
inactive: [1] -0.2% | [2] 1.7% | [3] -0.8% | [4] -8.1% | [5] 12.4% | [6] -5.65%
